This passage reports activation results from PubChem BioAssay AID1697 (The Scripps Research Institute Molecular Screening Center, 2009).

Each structure is given as a SMILES string. This is one part of the list. A number with no mark means an inactive call. Activity calls are given as the source filed them.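 The calls were made as follows: active = percent activation above the mean of DMSO-only control wells plus 3 SD of those wells (cut at about 18% in these data); inactive = the rest.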

The target in this assay is Neuropeptide Y receptor type 1 (Homo sapiens) (UniProt P25929). In words: human Y1 receptor agonism – cell-based, fluorescence, counter-screen for NPY-Y1 potentiator project, confirmation (AID 1697).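 Also: cells challenged with isoproterenol plus Ro 20-1724 with no NPY in test wells; Y1 agonism lowers isoproterenol-driven cAMP and reduces probe fluorescence.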 Conditions: HEK293 Y1-CNGC, membrane potential fluorescence, agonist mode; at 3.6 µM; active compounds read high.
Chain of Neuropeptide Y receptor type 1 (Homo sapiens) (P25929 whole entry, looked up): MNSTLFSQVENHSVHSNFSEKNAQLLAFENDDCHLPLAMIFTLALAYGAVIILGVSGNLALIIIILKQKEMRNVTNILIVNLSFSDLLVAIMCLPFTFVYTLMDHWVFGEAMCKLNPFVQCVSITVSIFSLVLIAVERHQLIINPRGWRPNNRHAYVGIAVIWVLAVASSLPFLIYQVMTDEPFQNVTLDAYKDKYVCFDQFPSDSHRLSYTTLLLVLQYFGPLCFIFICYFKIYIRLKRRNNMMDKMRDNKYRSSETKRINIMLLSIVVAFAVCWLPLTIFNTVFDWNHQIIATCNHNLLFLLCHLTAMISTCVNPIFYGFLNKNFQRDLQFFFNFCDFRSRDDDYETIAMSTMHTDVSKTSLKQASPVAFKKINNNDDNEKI

Take `CSC1=NP(=S)(SC)N(C)c2nc3n(c21)CCC3` (configuration not stated): the activation is 9.49%.
For the molecule `Cc1nn(Cc2ccccc2Cl)c(Cl)c1C(=O)OC(C(=O)NC(N)=O)C(C)C` (configuration not stated), the activation is 30.6% (active).
